For 34 compounds, Inhibition results are on record in ChEMBL document CHEMBL4513146, “CO-ADD screening of Karazin Kharkiv National University (Ukraine) compounds”.

Potency and affinity values are given separately.

Usually Inhibition stands for the relative decrease from the control value, in per cent.

One test concerns Staphylococcus aureus. Conditions: Concentration 32 ug.mL-1;; ASSAY_TEST Inhibition of Bacterial Growth; detection method Absorption (OD600); MEDIA CAMHB; plate type 384well; NBS; CORNING #3640; time 18 hr.
Another test concerns Escherichia coli. Conditions: Concentration 32 ug.mL-1;; ASSAY_TEST Inhibition of Bacterial Growth; detection method Absorption (OD600); MEDIA CAMHB; plate type 384well; NBS; CORNING #3640; time 18 hr.

With `CCOc1ccc(NC(=O)Cn2nc3ccc(-c4ccccc4)nn3c2=O)cc1`, the Inhibition in the test on Staphylococcus aureus is recorded as 5.36%; in the test with Escherichia coli, -5.9%.
Consider `CCCCn1c(=O)c2sccc2n2c(=O)n(CC(=O)c3cccc(OC)c3)nc12`, for which the Inhibition with Staphylococcus aureus turned out to be 9.41%; in the test with Escherichia coli, 0.65%.
With `O=C(CCc1nnc2c(N3CCCCC3)nc3ccccc3n12)NCc1ccc2c(c1)OCO2`, the Inhibition is listed as 17.67% with Staphylococcus aureus and 2.95% in the test on Escherichia coli.
For `Cc1cccc(N(C)C(=O)Cn2nc3cc(C)nc(Nc4ccc(F)c(C)c4)n3c2=O)c1`, in that order: 1.96% and -7.99%.
As for `CCc1ccc(N(Cc2ccccc2F)S(=O)(=O)c2cccn3c(CC)nnc23)cc1`, the Inhibition with Staphylococcus aureus is recorded as -9.17%; in the test with Escherichia coli, 1.03%.
Consider `O=C(Cn1nc2c3cc(-c4ccc(F)cc4)nn3ccn2c1=O)NCc1ccccc1Cl`, for which the Inhibition in the test with Staphylococcus aureus is recorded as 7.18%; in the test on Escherichia coli it was -0.1%.
For `CCc1ccc(NC(=O)Cn2nc3cc(C)nc(Nc4ccc(C)c(F)c4)n3c2=O)cc1`, in that order: -14.67% and -1.11%.
As for `CSc1cccc(NC(=O)Cn2nc3c(Sc4ccc(C)cc4C)nccn3c2=O)c1`, the Inhibition with Staphylococcus aureus was -13.41%; in the test on Escherichia coli, -16.34%.
Take `O=C(Cn1nc2ccc(-c3ccccc3)nn2c1=O)Nc1cccc(Cl)c1`: the Inhibition is reported as -4.62% with Staphylococcus aureus and -11.73% with Escherichia coli.
As to `CCN(CCCNC(=O)CCc1nnc2ccc(-c3ccc(C)c(C)c3)nn12)c1ccccc1`, the results for the Inhibition in the test with Staphylococcus aureus and with Escherichia coli were -5.09% and -5.52%, respectively.
For `Cc1cc2nn(CC(=O)N3CCOCC3)c(=O)n2c(Nc2ccc(C)c(F)c2)n1`, in that order: 15.64% and -0.78%.
As to `O=C(CSc1nnc2c(=O)n(-c3cccc(F)c3)ccn12)c1ccc(F)cc1`, the Inhibition with Staphylococcus aureus is listed as 5.39%; in the test on Escherichia coli it was 1.51%.
Turning to `COc1ccc(NC(=O)Cn2nc3c(Sc4ccccc4)nccn3c2=O)cc1OC`, the Inhibition is -8.9% in the test with Staphylococcus aureus and -5.11% with Escherichia coli.
For `CC(C)CCn1c(=O)c2ccc(C(=O)NC3CCCCC3)cc2n2c(=O)n(CC#N)nc12`, in that order: 5.76% and -7.09%.
Turning to `Cc1nc(-c2ccccc2)cc2nn(CC(=O)Nc3ccc4c(c3)OCO4)c(=O)n12`, the Inhibition is on record as 14.7% in the test on Staphylococcus aureus and -4.44% in the test on Escherichia coli.
Regarding `Cc1ccc(Oc2nccn3c(=O)n(CC(=O)Nc4ccc(C)cc4Br)nc23)cc1`, the Inhibition is 4.05% in the test with Staphylococcus aureus and -2.42% in the test with Escherichia coli.
Consider `Cc1cccc(-c2nc(CSc3nc4ccccc4n4c(C)nnc34)c(C)o2)c1`, for which the Inhibition in the test with Staphylococcus aureus came out at 9.9%; in the test with Escherichia coli it was 1.23%.
Take `O=S(=O)(Nc1ccc2c(c1)OCCO2)c1ccc2nncn2c1`: the figures for the Inhibition in the test on Staphylococcus aureus and with Escherichia coli were 11.97% and -4.23%, respectively.
Take `CCc1nnc2ccc(S(=O)(=O)N(Cc3cccc(F)c3)c3ccc(OC)cc3)cn12`: the Inhibition in the test with Staphylococcus aureus is on record as 7.39%; with Escherichia coli, -21.14%.
With `CCc1nnc2ccc(S(=O)(=O)N(Cc3ccc(F)cc3)c3ccccc3)cn12`, the values for the Inhibition in the test with Staphylococcus aureus and in the test with Escherichia coli were -1.95% and -12.51%, respectively.
For `COc1ccc(-c2cc3c4nn(CC(=O)N5CCCc6ccccc65)c(=O)n4ccn3n2)cc1`, the Inhibition was found to be 6.07% with Staphylococcus aureus and 1.46% with Escherichia coli.
As to `Cc1nnc2ccc(S(=O)(=O)N(Cc3ccccc3F)c3ccc(F)c(F)c3)cn12`, the Inhibition was 3.86% in the test with Staphylococcus aureus and -6.57% in the test with Escherichia coli.
As for `CCCCc1ccc(NC(=O)Cn2nc3ccc(C(=O)Nc4ccc(OC)cc4)cn3c2=O)cc1`, the Inhibition in the test on Staphylococcus aureus is given as 3.96%; in the test with Escherichia coli it was -4.6%.
For `Cc1cccc(NC(=O)Cn2nc3c4cc(-c5ccc(Cl)cc5)nn4ccn3c2=O)c1`, in that order: 3.19% and -7.53%.
In the case of `O=C(CSc1nnc2c(=O)n(-c3ccccc3)ccn12)Nc1ccc2c(c1)OCO2`, the Inhibition in the test with Staphylococcus aureus is on record as 8.51%; in the test with Escherichia coli, -2.5%.
Turning to `CCOC(=O)c1ccc(NC(=O)CSc2nc3ccccc3n3c(C(C)C)nnc23)cc1`, the figures for the Inhibition with Staphylococcus aureus and in the test on Escherichia coli were -3.17% and -9.79%, respectively.
As to `Cc1ccc(NC(=O)Cn2nc3ccc(SC(C)(C)C)nn3c2=O)cc1C`, the values for the Inhibition in the test with Staphylococcus aureus and in the test on Escherichia coli were -0.92% and 2.46%, respectively.
`O=C(Cn1nc2c(Sc3ccccc3)nccn2c1=O)Nc1ccc2c(c1)OCO2`: the Inhibition is listed as -26.09% in the test on Staphylococcus aureus and 0.44% in the test with Escherichia coli.
As to `O=C(Cn1nc2c(Sc3ccccc3)nccn2c1=O)Nc1cc(F)ccc1F`, the figures for the Inhibition in the test with Staphylococcus aureus and in the test with Escherichia coli were 0.01% and -13.52%, respectively.
As to `CCOc1ccc(NC(=O)Cn2c(=O)c3nnc(C(C)C)n3c3ccccc32)cc1`, the Inhibition in the test with Staphylococcus aureus was 13.61%; with Escherichia coli it was 5.76%.
As for `Cc1ccc(Cn2nc3c(=O)n(-c4ccc(C)c(C)c4)ccn3c2=O)cc1`, the Inhibition with Staphylococcus aureus is reported as 14.06%; in the test on Escherichia coli, -0.87%.
With `COC(=O)c1ccc(NC(=O)Cn2nc3ccc(Sc4ccc(C)cc4)nn3c2=O)cc1`, the Inhibition in the test with Staphylococcus aureus is 10.91%; in the test with Escherichia coli, -1.06%.
As for `Cc1ccc(-c2cc3c4nnc(SCC(=O)Nc5ccc(C#N)cc5)n4ccn3n2)cc1`, the Inhibition in the test on Staphylococcus aureus is -4.94%; in the test on Escherichia coli it was -8.26%.
Take `Cc1ccc(CN(c2cc(C)cc(C)c2)S(=O)(=O)c2cccn3c(C)nnc23)cc1`: the Inhibition is given as 31.07% in the test on Staphylococcus aureus and -7.16% in the test on Escherichia coli.
